The panel holds about 83,000 compounds, 20% with a hit somewhere; the sample as a whole holds those more often.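 Negative percent growth values reflect cell death: -40 means 40% of the cells present at the start died, and -100 means all died.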 A number with no mark means an inactive call. Active and inactive are the calls of the source. The calls were made as follows: active = growth percent below 10; inactive = the rest.
Tested on: HL-60(TB) leukemia
Assay: NCI-60 one-dose screen, 48 h (100 = growth as untreated, 0 = no growth, -100 = all killed)
Settings: 10 µM unless noted

Question: How did the growth turn out when Clc1ccc(-c2cn(-c3ccccc3)c(-c3ccccc3)n2)c(Cl)c1 was run?
Answer: 52.1%

Question: OCC1OC(O)C(O)C(O)C1O (stereo not given) was tested. Which growth did it give?
Answer: 120%

Question: How did the growth turn out when COc1ccc(/C=C/c2nc3ccccc3c(=O)n2-c2ccc(C#Cc3ccc(C(C)(C)C)cc3)cc2C)c(OC)c1 was run?
Answer: 67.4%

Question: With CCCCCCc1cc(N=Nc2ccc(S(=O)(=O)Nc3cc(C)nc(C)n3)cc2)c(O)cc1O as the compound, how does the growth read?
Answer: 94.4%

Question: For CCOC(=O)c1c2c(n3ccc(NC(=O)CCN4CCCC4)cc13)C(=O)c1ncccc1C2=O, which growth is on record?
Answer: -34.2% (active)

Question: For CCN(CC)CCCC(Nc1c2ccc(Cl)cc2nc2ccc(OC)cc12)c1ccncc1 (stereo not given), which growth is on record?
Answer: 101%

Question: Which growth does the source give for COc1ccc(NC(=O)CSc2oc(-c3ccccc3)nc2S(=O)(=O)c2ccc(Cl)cc2)c(OC)c1 here?
Answer: 49.4%

Question: With Cc1[nH]c(-c2ccc3cc[nH]c3c2)c2c1C(=O)CCCC2 as the compound, how does the growth read?
Answer: 20.5%

Question: CCSc1oc(C)nc1[P+](c1ccccc1)(c1ccccc1)c1ccccc1 was tested. Which growth did it give?
Answer: 7.21% (active)

Question: For O=C1c2c(c3c4cccc(F)c4[nH]c3c3ccc4ccccc4c23)C(=O)N1O, which growth is on record?
Answer: 31%

Question: COc1ccc(-n2nc(C)c3c(Nc4ccc(NC(=O)Nc5c(Cl)cccc5Cl)cc4)ncnc32)cc1 was tested. Which growth did it give?
Answer: 97.8%

Question: For O=C1CNc2cc(Cl)ccc2N1, which growth is on record?
Answer: 99.7%

Question: Which growth does the source give for Cc1ccnc2nc(C(=O)OCC(=O)Nc3ccc(-c4ccccc4)cc3)nn12 here?
Answer: 72.8%

Question: With CCOC(=O)COc1ccc2c(c1)O/C(=C\c1ccc(O)cc1)C2=O as the compound, how does the growth read?
Answer: 112%

Question: With CC(=O)OCC1OC(OC2=C(CC=C(Cl)Cl)C(=O)c3ccccc3C2=O)C(OC(C)=O)C(OC(C)=O)C1OC(C)=O (stereo not given) as the compound, how does the growth read?
Answer: 0.376% (active)

Question: Which growth does the source give for CNc1ccccc1C(N)=O here?
Answer: 114%

Question: How did the growth turn out when OCc1ccc(-c2ccc(-c3ccc(CO)s3)o2)s1 was run?
Answer: 21.7%

Question: Which growth does the source give for CCC(CCCN1C(=O)c2ccccc2C1=O)Nc1cc(OC)cc2c(C)ccnc12 (stereo not given) here?
Answer: 87.4%

Question: How did the growth turn out when COc1ccc(C(=O)c2cc(OC)c(C)c(OC)c2)cc1OC(=O)CCl was run?
Answer: -28.5% (active)

Question: Which growth does the source give for CC1=CC(=O)CC(C)(C)[C@@]1(O)/C=C/[C@@H](C)O here?
Answer: 110%

Question: With COc1cc2c(cc1OC)[C@H](C(=O)O)[C@@H](c1ccc(OC(C)C)c(OC)c1)N(C)C2=O as the compound, how does the growth read?
Answer: 94.9%

Question: COc1ccc2c3c([nH]c2c1)C(=O)c1nc(C)ccc1C3=O was tested. Which growth did it give?
Answer: 59%

Question: With CSc1nc(-c2cc3ccccc3o2)cc(-c2ccc(Cl)cc2)c1C#N as the compound, how does the growth read?
Answer: 126%

Question: Which growth does the source give for c1ccc(CCn2nnc3c(Nc4ccc(N5CCOCC5)cc4)ncnc32)cc1 here?
Answer: 96.7%

Question: Nc1cc2nc3ccccc3oc-2cc1=O was tested. Which growth did it give?
Answer: 16.2%

Question: Which growth does the source give for CCn1c(=O)c(C(=O)NCCCO)c(O)c2ccccc21 here?
Answer: 90.5%

Question: With COc1ccc(C(=O)n2nc(/C=C/c3ccc(O)c(OC)c3)cc2/C=C/c2ccc(O)c(OC)c2)cc1 as the compound, how does the growth read?
Answer: -15.6% (active)

Question: For N[C@@H](Cc1ccccc1)[C@@H](O)C(=O)NCc1ccc(F)cc1, which growth is on record?
Answer: 101%

Question: N#Cc1c(N2CCOCC2)nc2sc3cc(Cl)ccc3n2c1=N was tested. Which growth did it give?
Answer: 107%

Question: For C=CCn1c(SCC(=O)Nc2ccc(C(=O)/C=C/c3cc(OC)c(OC)c(OC)c3)cc2)nnc1-c1cc(OC)c(OC)c(OC)c1, which growth is on record?
Answer: 16.5%

Question: For O=C1OC(c2ccc(-c3ccccc3)cc2)=C/C1=C/C=C/c1ccccc1, which growth is on record?
Answer: 90.5%

Question: With Fc1ccc2[nH]cc(-c3nc(-c4c[nH]c5c(Cl)nccc45)cs3)c2c1 as the compound, how does the growth read?
Answer: 35.4%

Question: How did the growth turn out when NNc1ncnc2nc[nH]c12 was run?
Answer: 35.3%

Question: With CNc1ccc(CSc2ccc(C)cc2)cc1 as the compound, how does the growth read?
Answer: 11.8%

Question: For COc1ccc(/C=N/C2=C(C#N)C(c3ccc(OC)cc3)c3ccc4ccccc4c3O2)cc1 (stereo not given), which growth is on record?
Answer: 63.4%

Question: For CC1=C2[C@@H](CC1)[C@]1(C)O[C@@](C(C)C)(C[C@H]1OC(=O)CO)[C@H]2OC(=O)C1CC1c1ccccc1 (stereo not given in full), which growth is on record?
Answer: 89.8%

Question: With C=C(C)CCC(C)N1CCC(N2CCC(C(=O)NCCc3ccccc3)CC2)CC1 (stereo not given) as the compound, how does the growth read?
Answer: 27.4%

Question: How did the growth turn out when Cc1cc(C(=O)c2ccccc2)cc(C)c1O was run?
Answer: 31.3%

Question: With O=C(N/N=C/c1c(Cl)cccc1Cl)c1ccc(C(F)(F)F)nc1Nc1cccc(C(F)(F)F)c1 as the compound, how does the growth read?
Answer: -44.5% (active)

Question: Which growth does the source give for C[C@H]1[C@H]2[C@H]3CC[C@@H]4[C@@]5(C)CC[C@H](O)C(C)(C)[C@@H]5CC[C@@]4(C)[C@]3(C)CC[C@]23CO[C@]1(C)[C@@H](C(=O)/C=C\c1cccnc1)C3 here?
Answer: 47.5%

Source: PubChem BioAssay (NCI)
